In PubChem BioAssay (Tox21):
Results filed as inconclusive are left out. Activity calls are given as the source filed them. Unless noted, calls come from the whole dose curve.

How the values were obtained:
[1] = Nuclear factor erythroid 2-related factor 2/antioxidant responsive element (Nrf2/ARE) small molecule agonists: qHTS cell viability counter screen in human keratinocytes (AID 1919968; active = well fitted curve in the direction sought with a large enough effect in the repeat runs; an effect the other way counts as inactive or inconclusive; note: nearly all actives have a fitted effect of over 55% in size; note: potency is the fitted concentration of half-maximal effect)
Summary of the method: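 After a 5 h attachment period, ARE-reporter keratinocytes were dosed with compounds in DMSO and then cultured 23 h at 37 C. Cell viability came from CellTiter-Fluor signal read after a further 1 h.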

[2] = Nuclear factor erythroid 2-related factor 2/antioxidant responsive element (Nrf2/ARE) small molecule agonists: luciferase reporter gene qHTS assay in human keratinocytes (AID 1919969); note: nearly all actives have a fitted effect of over 35% in size
[3] = target: Gonadotropin-releasing hormone receptor (Homo sapiens) (UniProt P30968); assay: Human gonadotropin-releasing hormone receptor (GnRHR) small molecule agonists, calcium flux assay in GnRHR-HEK293 cells (AID 1920063); note: nearly all actives have a fitted effect of over 35% in size; note: potency is the fitted concentration of half-maximal effect
Sequence of Gonadotropin-releasing hormone receptor (Homo sapiens) (P30968 whole entry, looked up): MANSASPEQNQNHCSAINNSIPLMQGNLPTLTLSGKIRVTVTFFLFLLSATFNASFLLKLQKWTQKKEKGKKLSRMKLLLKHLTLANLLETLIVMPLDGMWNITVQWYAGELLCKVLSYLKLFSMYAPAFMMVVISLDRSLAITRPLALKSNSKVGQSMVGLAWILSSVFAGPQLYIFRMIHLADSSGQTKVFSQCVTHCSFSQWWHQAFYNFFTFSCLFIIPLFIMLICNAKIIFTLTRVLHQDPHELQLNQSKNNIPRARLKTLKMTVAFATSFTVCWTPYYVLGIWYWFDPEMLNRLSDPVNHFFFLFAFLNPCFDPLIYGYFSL
Summary of the method: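 We seeded human GnRHR-expressing HEK293 cells for 18 hours, loaded them with calcium dye for an hour at 37 C, added test compounds, and recorded fluorescence intensity kinetically for three minutes.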

[4] = target: KiSS-1 receptor (Homo sapiens) (UniProt Q969F8); assay: Human kisspeptin (KISS1R) small molecule agonists, calcium flux assay in KISS1R-HEK293 cells (AID 1920064; active = well fitted curve in the direction sought with a large enough effect in the repeat runs; an effect the other way counts as inactive or inconclusive)
Sequence of KiSS-1 receptor (Homo sapiens) (Q969F8 whole entry, looked up): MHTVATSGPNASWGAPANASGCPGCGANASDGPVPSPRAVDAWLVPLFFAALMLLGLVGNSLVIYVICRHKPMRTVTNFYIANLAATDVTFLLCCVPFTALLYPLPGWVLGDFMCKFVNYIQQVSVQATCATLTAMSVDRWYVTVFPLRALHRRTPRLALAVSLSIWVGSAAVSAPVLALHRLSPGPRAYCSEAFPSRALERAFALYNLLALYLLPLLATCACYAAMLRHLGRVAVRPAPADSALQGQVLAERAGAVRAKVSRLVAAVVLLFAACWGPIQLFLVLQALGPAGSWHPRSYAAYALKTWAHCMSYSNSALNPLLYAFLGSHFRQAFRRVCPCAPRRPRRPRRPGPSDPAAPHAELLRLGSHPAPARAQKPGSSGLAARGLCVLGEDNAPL
Summary of the method: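 Kinetic calcium assay, 1 s sampling over 3 min at Ex/Em 480/540, in HEK293 cells engineered with human KISS1R; compounds delivered in DMSO after 1 h dye loading.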

[5] = G protein-coupled receptor (GPCR) small molecule agonists, calcium flux assay: HEK293 wild type cell line counter screen (AID 1920065)
Summary of the method: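 Calcium-sensitive dye, loaded 1 h at 37 C into cells cultured 18 h, reports compound-evoked calcium release as fluorescence (Ex/Em 480/540), measured over 3 min. Agonist mode; 15-point titrations, triplicate.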

[6] = p53 small molecule agonists, cell-based qHTS assay with human liver microsomes (AID 1963577);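 note: p53 response element beta-lactamase reporter cells with liver microsomes plus NADPH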
Summary of the method: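 With metabolic activation: human liver microsomes (0.5 mg/mL final) plus NADPH (0.5 mg/mL final) added alongside compounds to p53RE-bla cells; 16 h 37 C exposure; beta-lactamase read by LiveBLAzer fluorescence.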

[7] = p53 small molecule agonists, cell-based qHTS assay with rat liver microsomes (AID 1963578)
Summary of the method: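 Metabolic activation by rat liver microsomes and NADPH, each 0.5 mg/mL final, added right after compounds to p53RE-bla reporter cells (4,000/well, plated 5 h earlier). 16 h at 37 C, then LiveBLAzer substrate for 2 h at room temperature in the dark; fluorescence read-out.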

[8] = p53 small molecule agonists, cell-based qHTS assay with human liver microsomes: qHTS cell viability counter screen (AID 1963579); note: nearly all actives have a fitted effect of over 45% in size
Summary of the method: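 Metabolic activation used human liver microsomes and NADPH, both 0.5 mg/mL final, over 16 hours at 37 C on p53RE-bla cells (4,000/well). Cytotoxicity measured by CellTiter-Glo luminescence, 30 min at room temperature.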

[9] = p53 small molecule agonists, cell-based qHTS assay with rat liver microsomes: qHTS cell viability counter screen (AID 1963580); note: nearly all actives have a fitted effect of over 45% in size
Summary of the method: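 p53RE-bla HCT-116 cells (4,000/well) rested 5 h at 37 C, then given Tox21 compounds in DMSO with rat liver microsomes (0.5 mg/mL final) plus NADPH (0.5 mg/mL final) for 16 h at 37 C. Viability read by CellTiter-Glo luminescence after 30 min at room temperature.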

[10] = p53 small molecule agonists, cell-based qHTS assay: qHTS cell viability counter screen (AID 1963581); note: nearly all actives have a fitted effect of over 45% in size; note: potency is the fitted concentration of half-maximal effect
Summary of the method: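 Following 5 h attachment, HCT-116 p53RE-bla cells took up compound for 16 h at 37 C; the reporter was read with B/G FRET substrate (2 h RT), and viability then via CellTiter-Glo ATP luminescence.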

[11] = p53 small molecule agonists, cell-based qHTS assay (AID 1963582; active = well fitted activation curve with a large enough effect in the signal ratio in the repeat runs, not every such curve was filed as active; the % refers to the signal ratio)
Summary of the method: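 In this cell-based concentration-response screen, a p53 response element drives beta-lactamase; cells received DMSO-borne compounds after 5 h culture and were incubated a further 16 h before FRET substrate development.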

[12] = target: 5-hydroxytryptamine receptor 2A (Homo sapiens) (UniProt P28223); assay: 5-hydroxytryptamine receptor 2A (HTR2A) small molecule agonists, cell-based qHTS assay (AID 1963587); note: nearly all actives have a fitted effect of over 30% in size; note: potency is the fitted concentration of half-maximal effect
Sequence of 5-hydroxytryptamine receptor 2A (Homo sapiens) (P28223 whole entry, looked up): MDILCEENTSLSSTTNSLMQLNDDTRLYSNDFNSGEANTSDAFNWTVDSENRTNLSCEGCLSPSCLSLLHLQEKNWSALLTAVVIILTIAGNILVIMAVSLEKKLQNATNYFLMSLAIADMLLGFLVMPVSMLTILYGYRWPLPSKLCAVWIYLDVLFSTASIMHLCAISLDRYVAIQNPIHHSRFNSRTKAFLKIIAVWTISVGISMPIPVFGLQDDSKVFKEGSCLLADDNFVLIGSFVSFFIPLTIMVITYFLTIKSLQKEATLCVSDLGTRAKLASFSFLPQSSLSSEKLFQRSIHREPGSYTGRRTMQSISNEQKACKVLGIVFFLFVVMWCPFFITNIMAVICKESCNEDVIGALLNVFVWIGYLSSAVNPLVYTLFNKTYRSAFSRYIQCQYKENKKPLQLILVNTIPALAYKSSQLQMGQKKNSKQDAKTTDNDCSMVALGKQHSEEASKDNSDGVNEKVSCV
Summary of the method: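 HTR2A-CHO cells, plated 18 h at 37 C/5% CO2, dye-loaded 1 h at 37 C; compounds in DMSO added by pin tool (agonist mode). Intracellular calcium flux read as kinetic fluorescence on FDSS over 2 min at 1 s intervals.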

[13] = target: Muscarinic acetylcholine receptor M1 (Homo sapiens) (UniProt P11229); assay: Cholinergic receptor muscarinic 1 (CHRM1) small molecule antagonists, cell-based qHTS assay (AID 1963588); note: nearly all actives have a fitted effect of over 40% in size; note: potency is the fitted concentration of half-maximal effect
Sequence of Muscarinic acetylcholine receptor M1 (Homo sapiens) (P11229 whole entry, looked up): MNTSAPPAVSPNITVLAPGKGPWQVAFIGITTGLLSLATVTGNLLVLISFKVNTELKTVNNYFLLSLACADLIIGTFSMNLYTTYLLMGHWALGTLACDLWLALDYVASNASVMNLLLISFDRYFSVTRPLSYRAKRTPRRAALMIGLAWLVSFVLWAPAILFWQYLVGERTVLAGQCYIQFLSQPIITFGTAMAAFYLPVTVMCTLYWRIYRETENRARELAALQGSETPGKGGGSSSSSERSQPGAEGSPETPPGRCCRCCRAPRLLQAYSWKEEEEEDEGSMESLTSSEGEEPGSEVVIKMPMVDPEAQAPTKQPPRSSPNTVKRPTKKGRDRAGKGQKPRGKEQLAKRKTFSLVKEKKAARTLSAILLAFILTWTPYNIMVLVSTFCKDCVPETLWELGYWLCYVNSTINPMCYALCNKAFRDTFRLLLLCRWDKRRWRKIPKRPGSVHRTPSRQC
Summary of the method: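 CHRM1-CHO calcium-flux assay, antagonist mode. Cells were seeded 18 h, dye-loaded 1 h at 37 C and given compound for 5 min at RT, then acetylcholine was added at 50nM. FDSS fluorescence was read 3 min; 15 concentrations, three runs.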

[14] = cAMP Responsive Elements (CRE) small molecule agonists, cell-based qHTS assay (AID 1963590)
Summary of the method: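 A CRE-responsive beta-lactamase reporter in HEK 293T cells was used. Treatment ran 3 h at 37 C; detection used LiveBLAzer B/G FRET substrate for 2 h at room temperature.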

[15] = cAMP Responsive Elements (CRE) small molecule antagonists, cell-based qHTS assay (AID 1963591; active = well fitted inhibition curve with a large enough effect in the signal ratio in the repeat runs, not every such curve was filed as active; the % refers to the signal ratio)
Summary of the method: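 HEK293T cells carrying a CRE-driven beta-lactamase reporter receive compound and NKH477 (0.25 uM final) for 3 h. Fluorescence from LiveBLAzer B/G FRET substrate is read after 2 h at room temperature.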

[16] = target: Beta-2 adrenergic receptor (Homo sapiens) (UniProt P07550); assay: Adrenergic beta2 receptor (ADRB2) small molecule antagonists, cell-based qHTS assay (AID 1963592); note: series mostly up to about 92 µM; nearly all actives have a fitted effect of over 50% in size
Sequence of Beta-2 adrenergic receptor (Homo sapiens) (P07550 whole entry, looked up): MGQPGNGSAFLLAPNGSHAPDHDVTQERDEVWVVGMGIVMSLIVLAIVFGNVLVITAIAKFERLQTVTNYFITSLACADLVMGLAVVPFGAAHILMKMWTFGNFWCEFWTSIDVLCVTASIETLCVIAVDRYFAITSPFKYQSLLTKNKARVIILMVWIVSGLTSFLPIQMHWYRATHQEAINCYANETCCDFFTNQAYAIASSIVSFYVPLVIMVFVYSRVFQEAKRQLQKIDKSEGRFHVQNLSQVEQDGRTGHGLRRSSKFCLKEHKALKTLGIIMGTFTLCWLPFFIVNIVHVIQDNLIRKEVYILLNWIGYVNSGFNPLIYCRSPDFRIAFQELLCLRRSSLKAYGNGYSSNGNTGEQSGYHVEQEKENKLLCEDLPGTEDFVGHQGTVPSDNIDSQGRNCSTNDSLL
Summary of the method: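 Cells (CHO, stable ADRB2 overexpression) incubated 18-20hr at 37C; compounds added from DMSO; agonist mix (1nM isoproterenol, 100uM IBMX, 25uM Ro-20-1724) added; 0.5hr RT; d2-cAMP and anti-cAMP-cryptate added; 1hr RT; 665/615 nm read.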

[17] = target: Beta-2 adrenergic receptor (Homo sapiens) (UniProt P07550); assay: Adrenergic beta2 receptor (ADRB2) small molecule agonists, cell-based qHTS assay (AID 1963593);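 note: CHO cells stably overexpressing human ADRB2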
Summary of the method: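 CHO cells stably over-expressing ADRB2 were plated overnight at 37C, then dosed with compounds plus a stimulation mix containing 100uM IBMX and 25uM Ro-20-1724 for 0.5hr at room temperature. cAMP was measured by HTRF competition, 1hr.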

[18] = target: D(2) dopamine receptor (Homo sapiens) (UniProt P14416); assay: Dopamine D2 receptor (DRD2) small molecule agonists, cell-based qHTS assay (AID 1963594); note: nearly all actives have a fitted effect of over 35% in size
Sequence of D(2) dopamine receptor (Homo sapiens) (P14416 whole entry, looked up): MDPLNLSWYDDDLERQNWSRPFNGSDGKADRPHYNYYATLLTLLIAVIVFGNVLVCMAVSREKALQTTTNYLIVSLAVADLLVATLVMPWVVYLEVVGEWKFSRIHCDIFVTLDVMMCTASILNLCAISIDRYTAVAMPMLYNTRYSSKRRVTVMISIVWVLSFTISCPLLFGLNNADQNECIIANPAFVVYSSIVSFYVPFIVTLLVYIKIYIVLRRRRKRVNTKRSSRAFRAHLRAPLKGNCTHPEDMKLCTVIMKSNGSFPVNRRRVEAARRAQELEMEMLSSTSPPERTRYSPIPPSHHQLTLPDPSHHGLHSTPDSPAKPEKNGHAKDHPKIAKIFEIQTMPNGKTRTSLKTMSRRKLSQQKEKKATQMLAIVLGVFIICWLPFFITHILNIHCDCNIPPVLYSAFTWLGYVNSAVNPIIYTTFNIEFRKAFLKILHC
Summary of the method: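 HEK293 cells stably expressing DRD2 were cultured 24 h at 37 C, then given Ro20-1724 (0.1 mM final) and compounds for 10 min at room temperature. NKH477 (200nM) was then added for 30 min. cAMP was read by HTRF.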

[19] = target: Muscarinic acetylcholine receptor M1 (Homo sapiens) (UniProt P11229); assay: Cholinergic receptor muscarinic 1 (CHRM1) small molecule agonists, cell-based qHTS assay (AID 1963589); note: nearly all actives have a fitted effect of over 35% in size
Summary of the method: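 Measures agonist-induced intracellular calcium rise. Stable human CHRM1 CHO line, 1 h dye load at 37 C, compounds from DMSO, kinetic fluorescence read.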

[20] = target: D(2) dopamine receptor (Homo sapiens) (UniProt P14416); assay: Dopamine D2 receptor (DRD2) small molecule antagonists, cell-based qHTS assay (AID 1963595; active = well fitted inhibition curve with a large enough effect in the signal ratio in the repeat runs, with a control signal flat; the % refers to the signal ratio)
Summary of the method: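 Stable D2 receptor HEK293 line, 24 h after seeding. Compound preincubated 10 min, then quinpirole (12 nM) with forskolin analogue NKH477 (200 nM), 30 min, room temperature. Detection by time-resolved FRET of cAMP.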
% is set by controls: 0 for no effect and ±100 for the full control effect.

CCOC(=O)c1ccc(OC(=O)CCCCCN=C(N)N)cc1
inactive: Potency [1] | Potency [2] | Potency [3] | outcome [4] | outcome [5] | Potency [6] | Potency [7] | Potency [8] | Potency [9] | Potency [10] | Potency [11] | Potency [12] | Potency [14] | Potency [15] | Potency [16] | Potency [17] | Potency [18]
active: Potency [13] 7.29 µM

COc1ccc(CN2CCN(C(c3ccc(F)cc3)c3ccc(F)cc3)CC2)c(OC)c1OC
inactive: Potency [2] | Potency [3] | outcome [4] | outcome [5] | Potency [6] | Potency [7] | Potency [8] | Potency [9] | Potency [11] | Potency [12] | Potency [19] | Potency [16] | Potency [17] | Potency [18]
active: Potency [1] 21.1 µM | Potency [10] 15.8 µM | Potency [13] 2.59 µM

CNC(=O)c1c(I)c(NC(=O)CCCCC(=O)Nc2c(I)c(C(=O)O)c(I)c(C(=O)NC)c2I)c(I)c(C(=O)O)c1I
inactive: Potency [1] | Potency [2] | Potency [3] | outcome [4] | outcome [5] | Potency [6] | Potency [7] | Potency [8] | Potency [9] | Potency [10] | Potency [11] | Potency [12] | Potency [13] | Potency [19] | Potency [15] | Potency [16] | Potency [17] | Potency [18]

Clc1cc(Cl)c(Cl)nc1Cl
active: Potency [12] 24.6 µM
inactive: Potency [1] | Potency [2] | Potency [3] | outcome [4] | outcome [5] | Potency [6] | Potency [7] | Potency [8] | Potency [9] | Potency [10] | Potency [11] | Potency [13] | Potency [14] | Potency [15] | Potency [16] | Potency [18] | Potency [20]

NC(=O)c1cn(Cc2c(F)cccc2F)nn1
inactive: Potency [1] | Potency [2] | Potency [3] | outcome [4] | outcome [5] | Potency [6] | Potency [7] | Potency [8] | Potency [9] | Potency [10] | Potency [11] | Potency [12] | Potency [13] | Potency [19] | Potency [15] | Potency [16] | Potency [17] | Potency [20]

[O]=[Mo](=[O])=[O]
inactive: activity change, negative = cytotoxicity [1] 1.36% [at 19 µM] | activity, positive = activation [2] -5.06% [at 19 µM] | activity change [3] -0.246% [at 11.8 µM, stronger effect = higher value] | activation [4] -1.57% [at 15.8 µM] | activation [5] -0.132% [at 11.8 µM] | activation [6] -1.11% [at 13.5 µM] | activation [7] -0.845% [at 13.6 µM] | activity change, negative = cytotoxicity [8] 2.49% [at 13.5 µM] | activity change, negative = cytotoxicity [9] 5.17% [at 13.5 µM] | activity change, negative = cytotoxicity [10] 14.2% [at 13.5 µM] | activation [11] -2.07% [at 13.5 µM] | activation [12] 4.75% [at 15.9 µM] | activity, negative = inhibition [13] 1.32% [at 12.6 µM] | activation [19] 0.586% [at 15.8 µM] | activity change, negative = inhibition [15] 1.4% [at 18.9 µM] | activity change, negative = inhibition [16] -19.7% [at 19 µM] | activation [18] -0.0356% [at 19 µM] | activity change, negative = inhibition [20] -0.307% [at 18.9 µM]

COC(=O)N/N=C/c1c[n+]([O-])c2ccccc2[n+]1[O-]
inactive: Potency [1] | Potency [2] | outcome [4] | outcome [5] | Potency [6] | Potency [7] | Potency [8] | Potency [9] | Potency [10] | Potency [11] | Potency [19] | Potency [14] | Potency [15] | Potency [16] | Potency [18]
active: Potency [3] 19 µM | Potency [12] 15.1 µM

OC[C@H]1O[C@@H](O[C@@H]2[C@@H](CO)O[C@](O)(CO)[C@H]2O)[C@H](O)[C@@H](O)[C@H]1O
inactive: Potency [1] | Potency [2] | Potency [3] | outcome [4] | outcome [5] | Potency [6] | Potency [7] | Potency [8] | Potency [9] | Potency [10] | Potency [11] | Potency [12] | Potency [19] | Potency [14] | Potency [15] | Potency [16] | Potency [17] | Potency [18] | Potency [20]

OC[C@@H](O)[C@@H](O)CO
inactive: Potency [1] | Potency [2] | Potency [3] | outcome [4] | outcome [5] | Potency [6] | Potency [7] | Potency [8] | Potency [9] | Potency [10] | Potency [11] | Potency [12] | Potency [13] | Potency [14] | Potency [15] | Potency [16] | Potency [18] | Potency [20]
